Results as given in ChEMBL document CHEMBL1961873, “Compounds: GSK PKIS; Assays: Nanosyn kinase panel” (2012).

Tests used:
[1] = molecular target: Mast/stem cell growth factor receptor Kit (Homo sapiens) (UniProt P10721); conditions: at 1 µM
[2] = system: Mast/stem cell growth factor receptor Kit (Homo sapiens), P10721 [D816V]; conditions: at 0.1 µM
[3] = system: Mast/stem cell growth factor receptor Kit (Homo sapiens), P10721 [D816V]; conditions: at 1 µM
[4] = system: Mast/stem cell growth factor receptor Kit (Homo sapiens), P10721 [T670I]; conditions: at 0.1 µM
[5] = system: Mast/stem cell growth factor receptor Kit (Homo sapiens), P10721 [T670I]; conditions: at 1 µM
[6] = system: Mast/stem cell growth factor receptor Kit (Homo sapiens), P10721 [V560G]; conditions: at 0.1 µM
[7] = system: Mast/stem cell growth factor receptor Kit (Homo sapiens), P10721 [V560G]; conditions: at 1 µM
[8] = molecular target: Tyrosine-protein kinase Lck (Homo sapiens) (UniProt P06239); conditions: at 0.1 µM
[9] = molecular target: Tyrosine-protein kinase Lck (Homo sapiens) (UniProt P06239); conditions: at 1 µM
[10] = molecular target: Leukocyte tyrosine kinase receptor (Homo sapiens) (UniProt P29376); conditions: at 0.1 µM
[11] = molecular target: Leukocyte tyrosine kinase receptor (Homo sapiens) (UniProt P29376); conditions: at 1 µM
[12] = molecular target: Tyrosine-protein kinase Lyn (Homo sapiens) (UniProt P07948); conditions: at 0.1 µM
[13] = molecular target: Tyrosine-protein kinase Lyn (Homo sapiens) (UniProt P07948); conditions: at 1 µM
[14] = molecular target: Tyrosine-protein kinase Lyn (Homo sapiens) (UniProt P07948); conditions: at 0.1 µM; remark: listed apart in the source
[15] = molecular target: Tyrosine-protein kinase Lyn (Homo sapiens) (UniProt P07948); conditions: at 1 µM; remark: listed apart in the source
[16] = molecular target: T1, Tyrosine-protein kinase Mer (Homo sapiens) (UniProt Q12866); conditions: at 0.1 µM
T1 sequence (whole entry): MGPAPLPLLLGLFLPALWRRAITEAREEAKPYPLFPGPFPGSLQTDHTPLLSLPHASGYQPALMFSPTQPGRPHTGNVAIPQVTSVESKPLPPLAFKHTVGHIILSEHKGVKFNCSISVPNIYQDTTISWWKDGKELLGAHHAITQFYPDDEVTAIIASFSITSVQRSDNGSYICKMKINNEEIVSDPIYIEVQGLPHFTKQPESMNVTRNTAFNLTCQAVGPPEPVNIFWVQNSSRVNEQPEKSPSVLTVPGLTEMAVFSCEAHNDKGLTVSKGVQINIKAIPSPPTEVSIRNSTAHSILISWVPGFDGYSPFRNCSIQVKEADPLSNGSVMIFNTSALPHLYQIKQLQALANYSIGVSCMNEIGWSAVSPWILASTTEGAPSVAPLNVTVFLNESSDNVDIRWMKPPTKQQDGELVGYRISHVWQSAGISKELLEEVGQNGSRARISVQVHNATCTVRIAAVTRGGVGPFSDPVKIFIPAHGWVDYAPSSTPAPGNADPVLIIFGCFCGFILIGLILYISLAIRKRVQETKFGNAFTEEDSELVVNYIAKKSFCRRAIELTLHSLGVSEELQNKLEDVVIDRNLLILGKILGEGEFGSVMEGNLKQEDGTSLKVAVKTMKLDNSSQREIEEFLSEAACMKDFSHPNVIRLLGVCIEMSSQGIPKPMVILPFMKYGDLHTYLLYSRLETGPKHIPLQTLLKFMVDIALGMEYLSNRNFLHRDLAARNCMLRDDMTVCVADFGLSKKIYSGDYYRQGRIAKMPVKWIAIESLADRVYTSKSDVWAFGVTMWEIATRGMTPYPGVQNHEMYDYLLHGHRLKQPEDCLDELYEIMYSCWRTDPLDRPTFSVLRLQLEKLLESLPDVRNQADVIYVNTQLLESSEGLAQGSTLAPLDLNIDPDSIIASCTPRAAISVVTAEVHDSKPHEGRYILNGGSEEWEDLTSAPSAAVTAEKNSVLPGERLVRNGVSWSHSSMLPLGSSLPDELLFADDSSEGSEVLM

[17] = molecular target: T1, Tyrosine-protein kinase Mer (Homo sapiens); conditions: at 1 µM
[18] = molecular target: Hepatocyte growth factor receptor (Homo sapiens) (UniProt P08581); conditions: at 0.1 µM
[19] = molecular target: Hepatocyte growth factor receptor (Homo sapiens) (UniProt P08581); conditions: at 1 µM
[20] = molecular target: T2, Muscle, skeletal receptor tyrosine-protein kinase (Homo sapiens) (UniProt O15146); conditions: at 0.1 µM;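 note: values are mean inhibition of MuSK from the GSK PKIS kinase screening panel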
T2 sequence (whole entry): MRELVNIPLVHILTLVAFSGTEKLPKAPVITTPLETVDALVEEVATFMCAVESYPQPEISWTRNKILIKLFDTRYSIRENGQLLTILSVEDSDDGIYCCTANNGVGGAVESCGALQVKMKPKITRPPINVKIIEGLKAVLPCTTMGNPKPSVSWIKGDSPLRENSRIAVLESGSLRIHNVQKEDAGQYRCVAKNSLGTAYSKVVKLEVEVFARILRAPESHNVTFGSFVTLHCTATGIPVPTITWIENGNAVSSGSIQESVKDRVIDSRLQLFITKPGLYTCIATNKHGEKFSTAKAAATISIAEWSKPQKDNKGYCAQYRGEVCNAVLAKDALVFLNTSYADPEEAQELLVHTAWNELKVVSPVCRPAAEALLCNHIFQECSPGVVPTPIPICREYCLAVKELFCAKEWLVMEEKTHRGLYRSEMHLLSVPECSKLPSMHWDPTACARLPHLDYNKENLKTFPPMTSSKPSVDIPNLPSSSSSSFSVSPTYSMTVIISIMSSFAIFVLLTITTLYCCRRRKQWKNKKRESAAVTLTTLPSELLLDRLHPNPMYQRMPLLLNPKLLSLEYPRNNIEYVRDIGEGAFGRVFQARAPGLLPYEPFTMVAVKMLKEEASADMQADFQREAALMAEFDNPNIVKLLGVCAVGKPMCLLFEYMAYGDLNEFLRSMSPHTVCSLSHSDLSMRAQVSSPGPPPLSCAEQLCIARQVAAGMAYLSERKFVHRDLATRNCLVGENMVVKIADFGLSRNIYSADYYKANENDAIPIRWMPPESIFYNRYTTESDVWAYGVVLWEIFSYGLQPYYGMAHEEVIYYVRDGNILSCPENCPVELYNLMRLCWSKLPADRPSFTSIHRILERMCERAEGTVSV

Sequence of Tyrosine-protein kinase Lck (Homo sapiens) (P06239 2-509 limits assumed): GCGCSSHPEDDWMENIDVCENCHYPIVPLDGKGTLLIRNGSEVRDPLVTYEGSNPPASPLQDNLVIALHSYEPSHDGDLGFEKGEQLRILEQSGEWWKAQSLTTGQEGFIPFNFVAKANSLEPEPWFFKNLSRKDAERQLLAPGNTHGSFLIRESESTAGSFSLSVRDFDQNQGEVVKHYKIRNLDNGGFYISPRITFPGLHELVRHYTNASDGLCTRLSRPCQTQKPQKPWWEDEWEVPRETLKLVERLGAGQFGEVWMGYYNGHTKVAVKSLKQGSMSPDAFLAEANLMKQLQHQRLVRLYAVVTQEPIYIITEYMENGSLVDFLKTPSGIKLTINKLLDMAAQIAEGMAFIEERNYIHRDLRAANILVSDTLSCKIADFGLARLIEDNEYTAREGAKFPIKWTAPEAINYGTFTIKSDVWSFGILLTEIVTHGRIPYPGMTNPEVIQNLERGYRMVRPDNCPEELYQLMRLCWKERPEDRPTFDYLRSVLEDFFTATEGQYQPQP
Sequence of Leukocyte tyrosine kinase receptor (Homo sapiens) (P29376 whole entry): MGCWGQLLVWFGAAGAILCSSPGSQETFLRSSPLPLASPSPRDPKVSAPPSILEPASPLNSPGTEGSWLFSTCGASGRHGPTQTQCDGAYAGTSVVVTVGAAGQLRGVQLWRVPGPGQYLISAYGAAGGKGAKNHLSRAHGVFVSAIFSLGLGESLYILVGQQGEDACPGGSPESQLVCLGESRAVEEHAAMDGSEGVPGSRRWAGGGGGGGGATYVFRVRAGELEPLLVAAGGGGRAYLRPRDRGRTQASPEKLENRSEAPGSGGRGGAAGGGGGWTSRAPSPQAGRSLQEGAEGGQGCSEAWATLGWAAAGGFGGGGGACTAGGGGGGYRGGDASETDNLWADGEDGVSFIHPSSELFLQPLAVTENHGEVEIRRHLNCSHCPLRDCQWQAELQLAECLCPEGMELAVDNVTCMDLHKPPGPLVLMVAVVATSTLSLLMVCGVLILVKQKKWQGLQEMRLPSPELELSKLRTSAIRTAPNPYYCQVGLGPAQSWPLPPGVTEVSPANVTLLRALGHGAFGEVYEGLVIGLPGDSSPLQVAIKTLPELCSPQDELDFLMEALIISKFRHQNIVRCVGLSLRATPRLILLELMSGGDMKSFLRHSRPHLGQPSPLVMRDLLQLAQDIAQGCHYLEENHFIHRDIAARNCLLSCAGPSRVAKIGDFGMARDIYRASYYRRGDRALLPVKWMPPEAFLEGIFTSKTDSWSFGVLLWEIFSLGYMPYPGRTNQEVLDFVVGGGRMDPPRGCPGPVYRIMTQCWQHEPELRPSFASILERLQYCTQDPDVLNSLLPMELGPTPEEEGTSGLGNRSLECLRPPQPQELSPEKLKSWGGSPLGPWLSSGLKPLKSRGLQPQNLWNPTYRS
Sequence of Hepatocyte growth factor receptor (Homo sapiens) (P08581 whole entry): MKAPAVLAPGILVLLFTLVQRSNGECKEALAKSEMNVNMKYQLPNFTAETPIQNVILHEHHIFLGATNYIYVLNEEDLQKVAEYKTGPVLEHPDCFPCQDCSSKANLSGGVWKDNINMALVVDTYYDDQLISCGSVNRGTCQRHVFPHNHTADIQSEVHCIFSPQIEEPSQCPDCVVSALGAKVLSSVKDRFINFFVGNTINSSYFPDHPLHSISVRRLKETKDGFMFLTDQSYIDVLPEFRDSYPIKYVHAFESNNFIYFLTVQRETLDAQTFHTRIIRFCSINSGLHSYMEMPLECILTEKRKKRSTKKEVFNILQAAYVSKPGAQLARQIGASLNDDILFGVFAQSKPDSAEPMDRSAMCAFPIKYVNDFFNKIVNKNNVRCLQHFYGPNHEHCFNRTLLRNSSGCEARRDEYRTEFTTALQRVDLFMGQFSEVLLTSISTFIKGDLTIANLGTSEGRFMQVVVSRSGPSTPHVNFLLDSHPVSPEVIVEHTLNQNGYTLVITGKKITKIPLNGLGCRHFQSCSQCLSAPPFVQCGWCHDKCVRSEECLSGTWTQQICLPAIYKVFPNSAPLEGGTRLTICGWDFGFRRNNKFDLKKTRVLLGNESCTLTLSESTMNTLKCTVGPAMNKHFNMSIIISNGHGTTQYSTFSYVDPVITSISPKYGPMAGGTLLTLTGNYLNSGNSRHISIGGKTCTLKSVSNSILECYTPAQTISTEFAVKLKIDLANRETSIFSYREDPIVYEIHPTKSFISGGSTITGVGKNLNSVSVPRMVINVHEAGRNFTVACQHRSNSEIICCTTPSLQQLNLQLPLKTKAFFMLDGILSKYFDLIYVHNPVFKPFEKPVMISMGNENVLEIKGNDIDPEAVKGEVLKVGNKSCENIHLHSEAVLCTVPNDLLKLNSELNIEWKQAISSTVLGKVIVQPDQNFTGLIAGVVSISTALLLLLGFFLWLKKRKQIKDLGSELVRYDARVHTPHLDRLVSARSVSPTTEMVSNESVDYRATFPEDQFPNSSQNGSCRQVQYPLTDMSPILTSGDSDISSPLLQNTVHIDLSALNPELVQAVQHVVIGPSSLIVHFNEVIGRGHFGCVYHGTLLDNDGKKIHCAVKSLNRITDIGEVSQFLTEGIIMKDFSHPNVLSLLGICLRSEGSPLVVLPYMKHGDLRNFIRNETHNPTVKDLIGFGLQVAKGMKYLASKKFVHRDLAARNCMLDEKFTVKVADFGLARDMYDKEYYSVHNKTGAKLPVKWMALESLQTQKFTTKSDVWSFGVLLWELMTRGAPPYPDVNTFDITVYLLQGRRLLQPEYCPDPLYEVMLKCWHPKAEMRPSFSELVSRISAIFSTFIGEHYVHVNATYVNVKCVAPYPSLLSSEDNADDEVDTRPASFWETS
Sequence of Mast/stem cell growth factor receptor Kit (Homo sapiens) (P10721 whole entry): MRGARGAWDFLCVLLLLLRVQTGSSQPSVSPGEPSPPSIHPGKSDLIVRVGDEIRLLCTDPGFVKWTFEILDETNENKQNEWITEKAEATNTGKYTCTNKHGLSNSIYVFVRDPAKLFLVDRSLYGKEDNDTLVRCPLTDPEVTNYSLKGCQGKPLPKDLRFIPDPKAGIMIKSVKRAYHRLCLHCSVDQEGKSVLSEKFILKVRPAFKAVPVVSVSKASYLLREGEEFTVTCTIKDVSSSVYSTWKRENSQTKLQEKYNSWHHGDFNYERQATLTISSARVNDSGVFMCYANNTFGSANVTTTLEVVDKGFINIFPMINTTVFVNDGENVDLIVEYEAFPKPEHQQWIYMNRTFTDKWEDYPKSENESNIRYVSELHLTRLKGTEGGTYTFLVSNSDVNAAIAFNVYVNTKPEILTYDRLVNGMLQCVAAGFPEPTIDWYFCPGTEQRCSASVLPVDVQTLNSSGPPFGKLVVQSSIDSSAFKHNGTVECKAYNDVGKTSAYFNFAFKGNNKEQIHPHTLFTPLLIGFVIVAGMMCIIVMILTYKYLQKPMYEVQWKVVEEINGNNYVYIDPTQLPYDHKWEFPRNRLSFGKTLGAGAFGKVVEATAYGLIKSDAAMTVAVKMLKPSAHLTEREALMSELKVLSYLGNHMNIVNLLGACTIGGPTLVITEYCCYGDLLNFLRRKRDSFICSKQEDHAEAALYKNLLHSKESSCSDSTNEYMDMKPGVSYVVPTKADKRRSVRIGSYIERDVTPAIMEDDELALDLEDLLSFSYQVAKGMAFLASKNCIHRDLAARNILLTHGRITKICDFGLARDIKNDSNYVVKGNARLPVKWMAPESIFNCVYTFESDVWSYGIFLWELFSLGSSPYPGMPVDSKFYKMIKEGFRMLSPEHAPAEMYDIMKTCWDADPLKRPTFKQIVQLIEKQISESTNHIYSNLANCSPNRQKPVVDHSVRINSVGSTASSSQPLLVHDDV
Sequence of Tyrosine-protein kinase Lyn (Homo sapiens) (P07948 2-512 limits assumed): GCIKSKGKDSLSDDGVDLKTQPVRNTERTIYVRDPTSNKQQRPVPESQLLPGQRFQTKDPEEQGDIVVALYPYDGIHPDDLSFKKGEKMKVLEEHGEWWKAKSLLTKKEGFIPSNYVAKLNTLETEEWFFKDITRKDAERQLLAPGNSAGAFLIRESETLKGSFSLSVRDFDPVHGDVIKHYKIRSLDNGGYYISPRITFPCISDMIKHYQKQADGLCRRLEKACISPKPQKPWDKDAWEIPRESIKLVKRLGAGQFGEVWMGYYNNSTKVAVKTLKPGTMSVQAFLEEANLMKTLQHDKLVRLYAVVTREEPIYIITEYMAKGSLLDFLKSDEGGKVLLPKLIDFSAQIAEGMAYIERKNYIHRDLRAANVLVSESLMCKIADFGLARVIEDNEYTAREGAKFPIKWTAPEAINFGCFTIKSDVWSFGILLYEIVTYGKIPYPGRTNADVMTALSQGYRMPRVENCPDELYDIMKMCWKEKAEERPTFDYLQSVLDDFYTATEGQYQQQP
Sequence of Mast/stem cell growth factor receptor Kit (Homo sapiens), P10721 [V560G] (P10721 whole entry V560G): as the sequence (P10721 whole entry) above, with V560G counted along it
Sequence of Mast/stem cell growth factor receptor Kit (Homo sapiens), P10721 [T670I] (P10721 whole entry T670I): as the sequence (P10721 whole entry) above, with T670I counted along it
Sequence of Mast/stem cell growth factor receptor Kit (Homo sapiens), P10721 [D816V] (P10721 whole entry D816V): as the sequence (P10721 whole entry) above, with D816V counted along it

Compound	inhibition [1]	inhibition [2]	inhibition [3]	inhibition [4]	inhibition [5]	inhibition [6]	inhibition [7]	inhibition [8]	inhibition [9]	inhibition [10]	inhibition [11]	inhibition [12]	inhibition [13]	inhibition [14]	inhibition [15]	inhibition [16]	inhibition [17]	inhibition [18]	inhibition [19]	inhibition [20]
c1ccc(Cc2nc3ccc(Nc4ncnc5ccccc45)cc3[nH]2)cc1	11.5%	2.6%	7.57%	5.98%	3.71%	2.34%	5.96%	2.08%	9.45%	2.98%	2.52%	5.18%	10.3%	2.45%	8.65%	0.72%	1.74%	4.71%	7.9%	3.14%
COc1cccc(-n2ncc3c(N/N=C/c4ccc(C)cc4)ncnc32)c1	10.6%	2.8%	6.2%	0.52%	4.07%	-2.84%	-2.13%	7.28%	21.3%	4.23%	8.61%	9.2%	23.2%	5.91%	18.6%	2.65%	4.53%	-2.1%	7.4%	6.89%
O=C(Nc1ccc(Oc2ccc3[nH]c(NC(=O)c4ccco4)nc3c2)cc1)Nc1cc(C(F)(F)F)ccc1F	92.1%	-0.77%	-1.72%	12.6%	79.5%	25.1%	72.9%	1%	38.8%	0.05%	5.81%	14%	65.7%	9.31%	60.5%	0.43%	14.1%	3.13%	42.9%	49.9%
N#Cc1c(NC(=O)c2ccccc2F)sc2c1CCCC2	-1.43%	-1.25%	-3.62%	-0.75%	0.26%	2.34%	2.89%	0.15%	4.08%	-1.29%	-0.82%	-0.87%	0.22%	-0.31%	0.82%	-1.5%	0.64%	10.5%	4.86%	1.84%
N#Cc1cccc(Nc2nccc(-c3cnn4ncccc34)n2)c1	100%	4.4%	9.63%	32.2%	88.5%	24.4%	71.6%	4.61%	18.3%	6.31%	12.7%	6.49%	31.5%	4.82%	22.2%	7.85%	46%	6.82%	17.3%	5.72%
CN(C)C(=O)O[C@@H]1CN[C@@H](C#Cc2cc3ncnc(Nc4ccc(OCc5cccc(F)c5)c(Cl)c4)c3s2)C1	-0.23%	1.36%	-2.75%	-2.12%	-2.74%	0.19%	4.14%	1.89%	5.66%	0.9%	0.68%	0.77%	2.73%	0.28%	1.62%	-0.95%	2.89%	5.31%	0.32%	-0.25%
Nc1nccc(C#Cc2cncnc2Nc2ccc(OCc3cccc(F)c3)c(Cl)c2)n1	2.68%	3.2%	2.1%	1.97%	1.54%	-1.72%	1.13%	1.54%	8.03%	3.49%	2.75%	3.62%	3.49%	3.64%	1.57%	2.77%	9.35%	4.74%	8.47%	4.37%
CCS(=O)(=O)c1ccc(OC)c(Nc2nccc(N(C)c3ccc4c(C)n[nH]c4c3)n2)c1	88.5%	6.18%	23.9%	5.56%	6.79%	0.4%	11.8%	26.2%	60.2%	7.51%	37.5%	45.7%	85%	37.7%	82.8%	-1.04%	1.84%	3.86%	5.71%	2.51%
OCc1ccc(-c2nc(-c3ccccn3)c(-c3ccc4c(c3)OCO4)[nH]2)cc1	3.32%	4.26%	1.86%	3.18%	0.71%	-1.45%	2.83%	4.57%	6.53%	3.45%	4.28%	6.03%	6.58%	3.09%	3.31%	0.75%	1.08%	11.7%	8.92%	3.11%
FC(F)(F)c1ccc(-c2nn3ncccc3c2-c2ccnc(Nc3ccc4c(c3)OCCO4)n2)cc1	41.4%	-0.4%	4.93%	0.89%	6.31%	9.1%	21.1%	6.41%	42.5%	1.18%	3.42%	6.84%	37.1%	4.96%	30.8%	7.37%	8.55%	5.94%	12.1%	7.57%
NS(=O)(=O)c1ccc(Nc2cc(-c3cccc(O)c3)n[nH]2)cc1	83.7%	3.6%	4.78%	4.57%	4.81%	4.28%	25.4%	1.64%	4.8%	2.99%	3.32%	6.83%	8.1%	3.6%	3.96%	0.91%	6.51%	5.16%	2.36%	4.32%
CCn1c(-c2nonc2N)nc2ccc(F)cc21	6.81%	6.28%	3.76%	3.59%	6.26%	-1.12%	-0.91%	2.91%	2.85%	3.51%	5.25%	7.21%	9.59%	3.75%	5.9%	1.51%	3.19%	8.56%	9.65%	2.27%
O=C1Nc2ccccc2/C1=C/Nc1ccc2[nH]c(=O)[nH]c2c1	84.4%	3.67%	10.1%	13.6%	71.7%	-0.78%	21.8%	3.64%	11.9%	5.48%	13.2%	10.5%	30.1%	7.45%	23.2%	1.74%	7.93%	7.49%	14.8%	6.75%
